mHTT-CaM PPI inh = mutant huntingtin-calmodulin interaction inhibitors – biochemical, AlphaScreen, primary screen | P42858 | AlphaScreen His-mHTT/GST-CaM binding, luminescence | inhibition, % at 15 µM | actives 3.6% (n = 190,000) | AID 1671202, 2021;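 further: 0% = both proteins with DMSO and 100% = one protein alone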
Pf apPOL block = Pf-apPOL inhibitors, biochemical, fluorescence; inhibition, % at 10 µM; AID 1794808, 2022; Recombinant Pf-apPOL, molecular beacon fluorescence, 1.5 h; Plasmodium falciparum apicoplast DNA polymerase (apPOL); actives 0.25% (n = 210,000)
* = called active by the depositor; x = no result given; ! = not confirmed by another sample. Hits are enriched below; roughly 3.6% of the tested compounds scored in any of these assays. No stated cut-off is given here; in the data, active means inhibition above about 50%; inactive means the rest.

SMILES	mHTT-CaM PPI inh	Pf apPOL block
COc1nc(-n2nc(C)cc2C)nc(-n2nc(C)cc2C)n1	-8	64*
Cc1ccccc1Cn1cc(SCC(=O)N2CCCCC2)c2ccccc21	86*	3
COC(=O)Oc1ccc2c(=O)c(-c3ccccc3Cl)coc2c1	61*!	-4
CC(CNC(=O)C1CCCCC1)NC(=O)C1CCCCC1 (configuration not stated)	2	0
CCN(CC)CCCNC(=O)Cc1cn(C)c2ccccc12	5	-4
Nc1cccc(C(=O)Nc2ccccc2)c1	-2	-5
CCN1CCC2(CC1)N=C(c1ccc(F)cc1)CC(c1cc(Cl)ccc1O)N2 (configuration not stated)	28	3
O=C1C(=Cc2c[nH]c3ccccc23)C(=O)c2ccccc21	57*!	0
CC(C)(C)C1CCc2onc(C(=O)Nc3ccc(F)cc3F)c2C1 (configuration not stated)	-4	-8
CCOc1sc2nc(C)n(CC(=O)Nc3cccc(C)c3)c(=O)c2c1C	7	-4
O=C(Nc1cccc(-c2nc3ccccc3o2)c1)c1cccnc1Cl	0	74*
O=C(COc1ccc(Cl)cc1Cl)Nc1ccccc1F	-5	-4
Cc1cccc(CN2CCN(C3CCN(C(=O)Nc4cc(F)ccc4F)CC3)C2=O)c1	5	-7
CN(C)c1cccc(C(=O)N2CCC(CCOCc3ccc(F)cc3)CC2)c1	60*	-5
COc1ccc(Br)cc1[C@H]1[C@@H]2C=CCC[C@@]2(C)C(=O)N1Cc1ccccc1	90*	13
COc1ccccc1N(CC(O)COc1ccc(C)cc1)S(=O)(=O)c1ccccc1 (configuration not stated)	52*	0
Cn1cnc2cc(NCc3ccc(Br)cc3)ccc21	16	5
COc1ccc(C(=O)N2CCc3cn(C)c4cccc(c34)C2)cc1F	32	-3
N#CC1=C(N)OC(c2ccccc2)=C(n2cnc([N+](=O)[O-])c2)C1c1cccnc1 (configuration not stated)	-1	-2
O=C(CCc1ccccc1)Nc1cccc(O)c1	-1	-6
COc1ccc(C(=O)NCCc2nc3ccccc3n2Cc2ccccc2F)cc1OC	32	3
COc1cc(C(=O)Nc2ccc(Cl)cn2)cc(OC)c1OC	-3	-1
COc1ccc(C(=O)NCc2nc3ccccc3n2Cc2ccccc2F)cc1OC	58*	1
O=C1N=C(N2CCOCC2)S/C1=C\c1ccc(-c2ccccc2)o1	80*	-2
COCCN=C1Nc2ccccc2CNC12CCN(C(=O)Cc1c[nH]c3ccccc13)C2 (configuration not stated)	41	-5
SMILES	mHTT-CaM PPI inh	Pf apPOL block
CCc1nc(C)nc(N2CCN(S(C)(=O)=O)CC2)c1Cc1ccc(Cl)cc1	8	1
CC(C)C1C(=O)N(Cc2cn(CCC3OCCO3)nn2)CCS(=O)(=O)N1Cc1ccc(-c2cccc(CO)c2)cc1 (configuration not stated)	45	-5
CCn1cc2c3c(cccc31)CN(C(=O)c1ccc(OC)c(F)c1)CC2	52*	-5
C[C@H]1COc2cc(F)ccc2S(=O)(=O)N1C	-12	2
Cc1cc(N2C(=O)CSC2c2ccc(F)cc2)ccc1Br (configuration not stated)	-20	-3
CCCC(=O)Nc1nc(-c2ccccc2)cs1	4	-6
C=CCc1ccccc1OCC(O)CN1CCN(c2ccccc2F)CC1 (configuration not stated)	-11	-2
COC(=O)Oc1ccc2c(=O)c(Oc3ccccc3Cl)coc2c1	69*	2
CN(C)S(=O)(=O)c1ccc(C(=O)NCc2ccc3[nH]c4c(c3c2)CCCC4)cc1	29	-6
CCCCSc1nc2c(c(C(F)(F)F)c1C#N)CC(C)CC2 (configuration not stated)	-88	x
Cc1cccc2c1N(CC(=O)NCc1cc(F)cc(F)c1)C(=O)C1CCCN1C2=O (configuration not stated)	-8	-10
CCN1C(=O)C2(SCCN2C(=O)c2cccc(OC)c2)c2cc(F)ccc21 (configuration not stated)	43	-1
O=C(COc1ccc(Cl)cc1Cl)Nc1nnc(COc2ccccc2)o1	97*	-260
COc1ccc(-c2cc(C(=O)N3CCCC3c3cc(C(C)C)on3)no2)cc1 (configuration not stated)	1	-5
COc1cc(NCc2ccccc2Cl)cc(OC)c1	75*	3
O=C(CSc1nc2c(c(=O)n1-c1ccccc1)SCC2)N1CCCc2ccccc21	-12	-5
